Assay [1] can be described thus: qHTS assay to identify small molecule antagonists of the vitamin D receptor (VDR) signaling pathway - cell viability counter screen (AID 743225; active = well fitted curve in the direction sought with a large enough effect in the repeat runs; an effect the other way counts as inactive or inconclusive; also: nearly all actives have a fitted effect of over 50% in size; also: potency is read from the fitted curve at half-maximal effect). The procedure, abridged:
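Compounds were pinned onto VDR-bla HEK 293T cells together with 1-alpha,25-dihydroxyvitamin D3 at 3 nM final. After 16 h at 37C and 5% CO2 plus the reporter readout, cell viability was measured by CellTiter-Glo luminescence (30 min, room temperature).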
A general note: Quantitative high-throughput screening tests each substance at several concentrations.

Assay [2] is described as follows: qHTS assay to identify small molecule agonists of the NFkB signaling pathway - cell viability counter screen (AID 1159515). Also: series mostly up to about 61 µM; nearly all actives have a fitted effect of over 55% in size. The procedure, abridged: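 Multiplexed viability readout: after the 5 hr compound exposure and 1.5 hr FRET substrate step, CellTiter-Glo reagent went into the same NFkB-bla ME-180 wells; ATP luminescence was measured after 30 min at room temperature.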

Assay [3] can be described thus: qHTS assay to identify small molecule agonists of the endoplasmic reticulum stress response signaling pathway (AID 1159516; active = well fitted activation curve with a large enough effect in the signal ratio in the repeat runs, not every such curve was filed as active; the % refers to the signal ratio). The procedure, abridged:
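Tox21 10K library screened in quantitative HTS format on ESRE-bla HeLa cells, a beta-lactamase reporter under ER stress response element control; 5 hr treatment, FRET read.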

A short description of assay [4]: qHTS assay to identify small molecule antagonists of the retinoid-related orphan receptor gamma (ROR-gamma) signaling pathway - cell viability counter screen (AID 1159520; active = well fitted curve in the direction sought with a large enough effect in the repeat runs; an effect the other way counts as inactive or inconclusive; also: nearly all actives have a fitted effect of over 50% in size; also: potency is read from the fitted curve at half-maximal effect). The procedure, abridged: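 Cytotoxicity was read from cellular ATP (CellTiter-Glo luminescence) after 16 hr at 37 C with 1 uM doxycycline induction. The inducer was added 2 hr after compound transfer to Tet-on ROR gamma CHO cells.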

The nature of assay [5]: qHTS assay to identify small molecule agonists of the AP-1 signaling pathway - cell viability counter screen (AID 1159525). Also: nearly all actives have a fitted effect of over 55% in size. The procedure, abridged: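 Luminescent ATP readout (Cell Titer Glo, 30 min RT), normalised to DMSO and tetra n-octyl ammonium bromide controls. Cells were ME-180 AP-1-bla in 0.5% dialyzed FBS Opti-MEM, with a 5 h, 37 °C compound exposure.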
Assay [6] can be described thus: qHTS assay to identify small molecule agonists of the AP-1 signaling pathway (AID 1159526). Also: potency is read from the fitted curve at half-maximal effect.
Assay [7] can be described thus: qHTS assay to identify small molecule agonists of the vitamin D receptor (VDR) signaling pathway - cell viability counter screen (AID 743224; active = well fitted curve in the direction sought with a large enough effect in the repeat runs; an effect the other way counts as inactive or inconclusive; also: nearly all actives have a fitted effect of over 50% in size; also: potency is read from the fitted curve at half-maximal effect). Put shortly: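 Viability is measured in the same wells as the VDR-bla reporter assay: after 16 h compound treatment and 2 h substrate loading, CellTiter-Glo is added and luminescence read 30 min later.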
The target in assay [8] is Retinoic acid receptor RXR-alpha (Homo sapiens) (UniProt P19793). As to the kind of experiment: qHTS assay to identify small molecule agonists of the RXR signaling pathway (AID 1159527). Also: nearly all actives have a fitted effect of over 35% in size. The procedure, abridged: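 Using 9-cis retinoic acid as the reference agonist, chemicals were tested in HEK 293T cells […] for 16 hr; substrate loading lasted 2 hr at room temperature.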
Sequence of Retinoic acid receptor RXR-alpha (Homo sapiens) (P19793 whole entry, looked up): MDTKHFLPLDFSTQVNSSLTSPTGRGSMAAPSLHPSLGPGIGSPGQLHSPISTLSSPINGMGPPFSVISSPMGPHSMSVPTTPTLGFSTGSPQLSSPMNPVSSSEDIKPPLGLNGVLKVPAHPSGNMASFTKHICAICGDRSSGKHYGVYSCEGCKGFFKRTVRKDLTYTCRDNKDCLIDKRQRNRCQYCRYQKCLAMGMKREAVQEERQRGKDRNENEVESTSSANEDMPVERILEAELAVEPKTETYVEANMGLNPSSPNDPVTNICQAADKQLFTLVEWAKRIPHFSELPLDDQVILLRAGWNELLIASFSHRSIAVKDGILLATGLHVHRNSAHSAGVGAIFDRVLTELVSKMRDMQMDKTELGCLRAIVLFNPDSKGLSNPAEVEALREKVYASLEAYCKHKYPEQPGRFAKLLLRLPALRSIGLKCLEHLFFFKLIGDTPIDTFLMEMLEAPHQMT

Assay [9] has as its target Nuclear receptor ROR-gamma (Homo sapiens) (UniProt P51449). The assay is described as follows: qHTS assay to identify small molecule antagonists of the retinoid-related orphan receptor gamma (ROR-gamma) signaling pathway (AID 1159521; active = well fitted curve in the direction sought with a large enough effect in the repeat runs; an effect the other way counts as inactive or inconclusive; also: nearly all actives have a fitted effect of over 50% in size; also: potency is read from the fitted curve at half-maximal effect). The procedure, abridged: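 Test compounds were applied to Tet-on RORγ CHO cells 2 h ahead of doxycycline hyclate (1 uM final). Luciferase reporter activity was quantified by luminescence after 16 h at 37 C and 5% CO2.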

A short description of assay [10]: qHTS assay to identify small molecule agonists of the endoplasmic reticulum stress response signaling pathway - cell viability counter screen (AID 1159517). The procedure, abridged: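 Cells, HeLa ESRE-bla; density, 1,500/well; dosing, 5 hr at 37 C, 5% CO2; readout, CellTiter-Glo luminescence after 30 min RT.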

Structures are written as SMILES. Records with an inconclusive call do not appear. Unmarked numbers belong to inactive results. Active and inactive are the calls of the source. Unless noted, calls follow the shape of the full dose curve.

`COc1ccc(S(=O)(=O)N2C(=O)[C@@](c3ccccc3OC)(N3C[C@H](O)C[C@H]3C(=O)N(C)C)c3cc(Cl)ccc32)c(OC)c1`: the Potency entry in assay [1], in assay [2], in assay [3], in assay [4], in assay [5] and in assay [6] was “inactive” throughout.

Consider `C=CC(=O)OCCOc1ccccc1`, for which the Potency result in assay [1], in [2], in assay [3], in assay [4] and in [5] was “inactive” in each case.

`CC(C)(C)Cl`: the Potency entry in assay [7], in assay [1], in [2], in [3], in assay [4] and in [5] was “inactive” in each case. For the same compound, the Potency entry in assay [6] and in assay [8] was “inactive” in each case.

For the compound `CCN(CC)CCNc1ccc(CNC=O)c2sc3ccc(OC)cc3c(=O)c12`, the figures for the Potency in assay [7], in assay [1] and in assay [4] were 54.9 µM (active), 43.6 µM (active) and 54.5 µM (active), respectively. The Potency entry in assay [2], in assay [3], in [5] and in assay [6] was “inactive” in each case.

For `C=C(C)C(=O)OCCOCC`, the Potency result in assay [7], in assay [1], in assay [2], in assay [3], in assay [4] and in [5] was “inactive” each time. Moreover, in assay [8], the Potency result is “inactive”. In assay [6], the Potency is 49.2 µM (active).

Consider `CC(C)(CO)[N+](=O)[O-]`, for which the Potency entry in assay [7], in [1], in assay [2], in [3], in [4] and in assay [5] was “inactive” each time. Besides, the Potency entry in [6] and in assay [8] was “inactive” each time.

For `OC(C#CCN1CCCC1)(c1ccccc1)c1ccccc1`, the Potency entry in [1], in [2], in [3], in assay [4], in assay [5] and in assay [8] was “inactive” throughout. The Potency in assay [6] is 16.9 µM (active).

`Nc1ccccc1S(=O)(=O)c1ccccc1`: the Potency entry in assay [7], in assay [1], in assay [2], in [3], in [4] and in [5] was “inactive” in each case. Further, the Potency entry in [6] and in assay [8] was “inactive” each time.

As for `C=C1C(=C/C=C2\CCC[C@]3(C)[C@@H]([C@H](C)/C=C/[C@@H](O)C4CC4)CC[C@@H]23)C[C@@H](O)C[C@@H]1O`, the Potency entry in assay [7], in [2], in assay [3] and in assay [4] was “inactive” in each case. The Potency in assay [9] was 13.3 µM (active).

Regarding `Nc1cc(C(=O)O)c(O)c(S(=O)(=O)O)c1`, the Potency result in assay [7], in assay [1], in assay [2], in [3], in assay [4] and in assay [5] was “inactive” in each case. Moreover, the Potency entry in assay [6] and in assay [8] was “inactive” throughout.

For `O=C1[C@H]2CCCC[C@H]2C(=O)N1CCCCN1CCN(c2nsc3ccccc23)CC1`, the Potency entry in assay [7], in [1], in [2], in assay [10], in assay [4] and in assay [5] was “inactive” throughout. For the same compound, the Potency entry in [6] was “inactive”.

Turning to `CC(=O)[O][Al]`, the Potency entry in [7], in assay [1], in assay [2], in assay [10], in [4] and in [5] was “inactive” throughout. In addition, the Potency entry in assay [6] was “inactive”.

Turning to `CCCCCCCCO[C@@H]1O[C@H](CO)[C@@H](O)[C@H](O)[C@H]1O`, the Potency entry in [1], in [2], in assay [10], in [4], in [5] and in assay [6] was “inactive” throughout. Also, in [8], the Potency entry is “inactive”.

On to `CCC(CC)Nc1ccc(C)c(C)c1`, for which the Potency entry in [1], in assay [2], in [4], in [9] and in [5] was “inactive” throughout.

Take `Nc1ncn([C@H]2C[C@H](O)[C@@H](CO)O2)c(=O)n1`: the Potency result in [7], in assay [2], in assay [4] and in [5] was “inactive” throughout.

As to `COc1ccc(C)cc1[N+](=O)[O-]`, the Potency entry in assay [1], in assay [2], in assay [10], in [4], in assay [5] and in [6] was “inactive” each time. Besides, in [8], the Potency result was “inactive”.

On to `O=C(O)c1ccco1`, for which the Potency entry in assay [7], in [2], in [4], in assay [5], in assay [6] and in assay [8] was “inactive” each time.

As to `CC(C)CC(=O)C1C(=O)c2ccccc2C1=O`, the Potency result in assay [7], in assay [2], in [10], in assay [5] and in assay [6] was “inactive” throughout. Also, the Potency in assay [9] is 17.2 µM (active).

Take `CCCNCC(O)COc1ccccc1C(=O)CCc1ccccc1` (stereo not drawn): the Potency entry in [2], in assay [10], in assay [4] and in [5] was “inactive” throughout.

As for `CCCCCCCCCCCC(=O)OC[C@@H](O)[C@H]1OC[C@H](OCCO)[C@H]1OCCO`, the Potency entry in [2], in assay [10], in assay [4], in [5], in assay [6] and in assay [8] was “inactive” throughout.

With `COc1ccc2cccc(CCNC(C)=O)c2c1`, the Potency result in assay [7], in assay [1], in assay [2], in assay [10], in assay [4] and in assay [5] was “inactive” in each case. Also, in assay [6], the Potency result is “inactive”.

Turning to `CCCCC1=NC2(CCCC2)C(=O)N1Cc1ccc(-c2ccccc2-c2nn[nH]n2)cc1`, the Potency entry in [2], in [10], in [4], in assay [5], in assay [6] and in assay [8] was “inactive” throughout.

Regarding `O=P(O)(OCc1ccccc1)OCc1ccccc1`, the Potency result in [2], in [10], in [4], in [5], in assay [6] and in assay [8] was “inactive” each time.

These data come from PubChem BioAssay (Tox21).
